# In PubChem BioAssay:
# Values joined by “and” are separate entries in the source; they are usually repeats but may differ in a detail not shown here. Equal entries are not always repeated. Records with an inconclusive call do not appear. Active and inactive are the calls of the source. Cut-off read from the data, not from the text of the source, unless noted: active = inhibition above about 80%; inactive = the rest.
# Key:
# [1] = growth inhibition of DIPG glioma cells, dose response, cell-based, SU-DIPG-XVII, MIPE5.0, CellTiter-Glo, qHTS (AID 1347060; cut-off not given, nearly all actives have AC50 up to about 26 µM); conditions: SU-DIPG-XVII viability, CellTiter-Glo ATP luminescence
# [2] = SU-DIPG-XXV glioma cell viability, MIPE5.0 library, qHTS (AID 1347068; cut-off not given, nearly all actives have IC50 up to about 30 µM;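 for IC50: cells exposed to compound for 48 hours before viability readout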)
# [3] = sensitizers of A549 cells to miR-34 induction, primary screen, imaging, A549 dox-inducible miR-34, nuclei and caspase counts (AID 1347080;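 active = compounds whose cell count with miR-34 switched on is under 0.7 times the count with it off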); conditions: A549 miR-34 inducible, Hoechst nuclei count, 48 h
# [4] = survival rescue of mitochondrial mutant cells in low glucose, primary screen, MELAS cybrids, Rieske KO mouse fibroblasts, CellTiter-Glo (AID 1508586;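 active = mean z-score across replicates of 1.96 or higher in either the MELAS or the Rieske mutant cell line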;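 note: z relative to plate mean and SD of compound and empty wells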)
# [5] = growth inhibition of DIPG glioma cells, dose response, cell-based, SU-DIPG-XIII, MIPE4.0, CellTiter-Glo, qHTS (AID 1347061; cut-off not given, nearly all actives have AC50 up to about 37 µM;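 note: cells exposed to compound for 48 hours before readout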); conditions: SU-DIPG-XIII viability, CellTiter-Glo ATP luminescence
# [6] = growth inhibition of DIPG glioma cells, dose response, cell-based, JHH-DIPG-1, MIPE4.0, CellTiter-Glo, qHTS (AID 1347062; cut-off not given, nearly all actives have AC50 up to about 27 µM;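 note: cells exposed to compound for two days before readout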); conditions: JHH-DIPG-1 viability, CellTiter-Glo ATP luminescence
# [7] = growth inhibition of DIPG glioma cells, dose response, cell-based, SU-DIPG-IV, MIPE4.0, CellTiter-Glo, qHTS (AID 1347063; cut-off not given, nearly all actives have AC50 up to about 30 µM;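 note: compound exposure lasted 48 hours before the viability readout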); conditions: SU-DIPG-IV viability, CellTiter-Glo ATP luminescence
# [8] = growth inhibition of DIPG glioma cells, dose response, cell-based, SU-DIPG-XIII, MIPE5.0, CellTiter-Glo, qHTS (AID 1347064; cut-off not given, nearly all actives have AC50 up to about 23 µM;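 note: cells exposed to compound for 48 hours before the viability read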); conditions: SU-DIPG-XIII viability, CellTiter-Glo ATP luminescence
# [9] = viability loss in pontine glioma line – cell-based, SU-DIPG-XXV, MIPE5.0, CellTiter-Glo, qHTS, dose response (AID 1347065; cut-off not given, nearly all actives have AC50 up to about 26 µM;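 note: cells exposed to compound for 48 hours before ATP readout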); conditions: CellTiter-Glo ATP luminescence
# [10] = SU-DIPG-VI glioma cell viability, MIPE4.0 library, CellTiter-Glo luminescence, qHTS (AID 1347066; cut-off not given, nearly all actives have AC50 up to about 30 µM;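 note: cells exposed to compound for 48 hours before readout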); conditions: CellTiter-Glo ATP luminescence
# [11] = JHH-DIPG-1 glioma cell viability, MIPE5.0 library, CellTiter-Glo luminescence, qHTS (AID 1347067; cut-off not given, nearly all actives have AC50 up to about 26 µM;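 note: cells exposed to compound for 48 hours before readout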); conditions: JHH-DIPG-1 glioma viability, CellTiter-Glo ATP luminescence
# [12] = modifiers of HSF1 nuclear foci, imaging, Selleck Cancer Library (AID 1347162; in the data active = plate-normalised HSF1 focus index below about 0.46); conditions: human cells, at 10 µM; SSMD: measured here: HSF1 foci SSMD mean; cell count: measured here: cell number; plate-normalised HSF1 focus index: stronger effect = lower value
# [13] = LFS_MB_P medulloblastoma growth inhibition, cell-based, chromothripsis tumors, cisplatin or BGB combos (AID 1671449); conditions: LFS_MB_P medulloblastoma cells;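 note: cells exposed for 96 hours; 0% = vehicle DMSO and 100% = killing by high DMSO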
# [14] = HDN33 neuroblastoma growth inhibition, cell-based, chromothripsis tumors, cisplatin or BGB combos (AID 1671450); conditions: HDN33 neuroblastoma cells, stronger effect = higher value;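 note: cells exposed to compound for four days; 0% = vehicle DMSO and 100% = cell killing by high DMSO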
# [15] = ICB984 medulloblastoma cell growth inhibition, synergistic combos for chromothripsis tumors, cisplatin or BGB combos (AID 1671451; call rule not given here;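 note: cells exposed for 96 hours before readout; 0% = vehicle DMSO and 100% = killing by high DMSO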); conditions: ICB984 medulloblastoma cells, drug combinations, stronger effect = higher value
# [16] = LFS_MB_1R medulloblastoma cell growth inhibition, synergistic combos for chromothripsis tumors, cisplatin or BGB combos (AID 1671452); conditions: LFS_MB_1R medulloblastoma cells, stronger effect = higher value;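 note: cells exposed for 96 hours before readout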
# [17] = HTB85 osteosarcoma cell growth inhibition, synergistic combos for chromothripsis tumors, BGB or cisplatin IC20 combos (AID 1671453); conditions: HTB85 osteosarcoma cells, drug combinations, stronger effect = higher value;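 note: cells exposed for 96 hours before readout; 0% = vehicle DMSO and 100% = high DMSO killing control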
# [18] = CRL2098 osteosarcoma cell growth inhibition, synergistic combos for chromothripsis tumors, BGB or cisplatin IC20 combos (AID 1671454); conditions: CRL2098 osteosarcoma cells, drug combinations, stronger effect = higher value;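 note: cells exposed for 96 h before readout; 0% = vehicle DMSO and 100% = killing by high DMSO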
# [19] = HD-MB03 medulloblastoma cell growth inhibition, synergistic combos for chromothripsis tumors, BGB or cisplatin IC20 combos (AID 1671455; in the data active = inhibition above about 83%;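 note: 0% = vehicle DMSO and 100% = high DMSO as cytotoxic control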); conditions: HD-MB03 medulloblastoma cells, stronger effect = higher value
# [20] = UWB1.289 ovarian carcinoma cell growth inhibition, synergistic combos for chromothripsis tumors, BGB or cisplatin combos (AID 1671456); conditions: UWB1.289 ovarian carcinoma cells, stronger effect = higher value;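 note: cells exposed to compound for four days; 0% = vehicle DMSO and 100% = killing by high DMSO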
# [21] = LFS_MB_2R medulloblastoma cell growth inhibition, synergistic combos for chromothripsis tumors, cisplatin combos (AID 1671457); conditions: LFS_MB_2R medulloblastoma cells, stronger effect = higher value;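 note: cells exposed to compound for four days before readout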
# [22] = MDA-MB-436 breast carcinoma cell growth inhibition, synergistic combos for chromothripsis tumors, BGB or cisplatin combos (AID 1671458; call rule not given here;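 note: cells exposed for 96 hours; 0% = vehicle DMSO and 100% = killing by high DMSO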); conditions: MDA-MB-436 breast carcinoma growth inhibition, drug combinations, stronger effect = higher value
# [23] = UWB1.289_BRCA1 ovarian cancer growth, cell-based, BGB or cisplatin combinations (AID 1671459); conditions: UWB1.289 BRCA1 ovarian carcinoma, drug combinations, stronger effect = higher value
# [24] = human astrocyte viability loss, single and combined drugs, cytotoxicity control for chromothriptic childhood tumor combination screen, cell-based, BGB or cisplatin IC20 combos (AID 1671460); conditions: Human astrocytes, drug combinations, stronger effect = higher value;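 note: cells exposed to compounds for 96 hours before viability readout; 0% = vehicle and 100% = killing control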
# [25] = growth inhibition of BT084 medulloblastoma cells, cell-based, ICGC_MB145, cisplatin and BGB IC40 combos (AID 1671461); conditions: drug combinations, stronger effect = higher value;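 note: cells exposed to drugs for 96 hours; 0% = vehicle DMSO and 100% = high DMSO full killing control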
# [26] = growth inhibition of RCMB18 medulloblastoma cells, cell-based, cisplatin and BGB IC40 combos (AID 1671462); conditions: stronger effect = higher value;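 note: cells exposed to compound for four days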
# [27] = growth inhibition of CRL1545 osteosarcoma cells, cell-based, cisplatin and BGB IC20 combos (AID 1671464); conditions: stronger effect = higher value;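 note: cells exposed to compound for 96 hours before readout; 0% = vehicle DMSO and 100% = high DMSO killing control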
# [28] = stronger effect = lower value, cell number ratio, induced over uninduced
# [29] = measured here: relative caspase fold change +Dox/-Dox
# [30] = measured here: total cells with miR-34 induction, stronger effect = lower value
# [31] = measured here: total cells without miR-34 induction
# [32] = MELAS cybrid survival, CellTiter-Glo 48 h, stronger effect = higher value
# [33] = Rieske KO mouse fibroblast survival, CellTiter-Glo 72 h
# [34] = measured here: combination with BGB IC40, at 0.05 µM
# [35] = measured here: with BGB IC20 combination, at 0.5 µM
# [36] = measured here: with cisplatin IC20 combination, at 0.5 µM
# [37] = measured here: combination with cisplatin, at 0.5 µM
# [38] = measured here: combination with cisplatin, at 5 µM
structure (smiles),measurement,setting,value
COc1cc(OC)c2c(=O)[nH]c(-c3cc(C)c(OCCO)c(C)c3)nc2c1,outcome,[1],inactive
same,outcome,[2],inactive
same,fold change,[3]; [28],0.96 (inactive)
same,fold change,[3]; [29],0.714
same,cell count,[3]; [30],7650
same,cell count,[3]; [31],7970
same,z-score,[4]; [32],-0.573 (inactive)
same,z-score,[4]; [33],-1.26
CC(C)NC[C@@H](C(=O)N1CCN(c2ncnc3c2[C@H](C)C[C@H]3O)CC1)c1ccc(Cl)cc1,AC50,[5],11.8 µM (active)
same,AC50,[6],23.5 µM (active)
same,AC50,[7],7.43 µM (active)
same,AC50,[8],4.68 µM (active)
same,AC50,[9],5.25 µM (active)
same,AC50,[10],2.64 µM (active)
Nc1ccccc1NC(=O)c1ccc(CNC(=O)OCc2cccnc2)cc1,AC50,[5],14.8 µM (active)
same,AC50,[6],4.69 µM (active)
same,AC50,[7],1.32 µM (active)
same,AC50,[8],3.32 µM (active)
same,AC50,[9],2.35 µM (active)
same,AC50,[10],3.72 µM (active)
same,AC50,[11],2.95 µM (active)
same,IC50,[2],5.25 µM (active)
same,fold change,[3]; [28],0.935 (inactive) and 1.04 (inactive)
same,fold change,[3]; [29],1.69 and 0.81
same,cell count,[3]; [30],3300 and 2250
same,cell count,[3]; [31],3530 and 2180
same,SSMD,[12],2.19
same,cell count,[12],6960
same,plate-normalised HSF1 focus index,[12],1.11 (inactive)
same,z-score,[4]; [32],-0.681 (inactive)
same,z-score,[4]; [33],-1.12
same,inhibition,"[13]; at 0.5 µM, stronger effect = higher value",20.5% (inactive) and 31.3% (inactive)
same,inhibition,"[13]; measured here: combination with BGB IC20, at 0.005 µM",9.17% and -14%
same,inhibition,"[13]; measured here: combination with BGB IC40, at 0.005 µM",-20.6% and -27.1%
same,inhibition,[13]; [34],-4.42% and -24.6%
same,inhibition,"[13]; measured here: combination with cisplatin, at 0.5 µM, stronger effect = higher value",46.4% and 85.2%
same,inhibition,"[13]; measured here: combination with cisplatin, at 5 µM, stronger effect = higher value",118% and 115%
same,inhibition,"[14]; BGB combo, at 5 µM",97.1% and 92.4%
same,inhibition,[14]; at 0.5 µM,44% (inactive) and 41% (inactive)
same,inhibition,"[14]; cisplatin combo, at 5 µM",99.7% and 97%
same,inhibition,[14]; [35],39.9% and 34.6%
same,inhibition,[14]; [36],48.7% and 57.6%
same,inhibition,"[14]; single agent, at 5 µM",99.3% and 93.9%
same,inhibition,"[15]; BGB IC20 combo, at 0.005 µM",36.5% and 11%
same,inhibition,"[15]; BGB IC40 combo, at 0.005 µM",24.4% and 20.7%
same,inhibition,"[15]; BGB IC40 combo, at 0.05 µM",97.8% and 93%
same,inhibition,[15]; at 0.5 µM,-31.6% (inactive) and -19.6% (inactive)
same,inhibition,"[15]; cisplatin combo, at 0.05 µM",97.7% and 92.8%
same,inhibition,"[15]; cisplatin combo, at 0.5 µM",-49.4% and -14.7%
same,inhibition,"[15]; cisplatin combo, at 5 µM",10.2% and -21.6%
same,inhibition,"[15]; measured here: 5 uM single agent, at 5 µM",20% and -23%
same,inhibition,[16]; at 0.5 µM,61% (inactive) and 41.3% (inactive)
same,inhibition,[16]; [34],-9.37% and -18.3%
same,inhibition,[16]; [37],79.3% and 71.8%
same,inhibition,[16]; [38],96.9% and 96.1%
same,inhibition,[17]; at 0.5 µM,57.3% (inactive) and 32.6% (inactive)
same,inhibition,"[17]; measured here: with BGB IC20, at 0.5 µM",48% and 25.2%
same,inhibition,"[17]; measured here: with BGB IC20, at 5 µM",97.7% and 98.3%
same,inhibition,"[17]; measured here: with cisplatin IC20, at 0.5 µM",80.3% and 42.5%
same,inhibition,"[17]; measured here: with cisplatin IC20, at 5 µM",99.8% and 98.9%
same,inhibition,"[17]; single agent, at 5 µM",99.3% and 97.6%
same,inhibition,[18]; at 0.5 µM,0.19% (inactive) and -6.59% (inactive)
same,inhibition,"[18]; measured here: combination with BGB at IC20, at 0.5 µM",-0.645% and -36.5%
same,inhibition,"[18]; measured here: combination with cisplatin at IC20, at 0.5 µM",30.1% and 43.8%
same,inhibition,[19]; at 0.5 µM,42.6% (inactive) and 20.9% (inactive)
same,inhibition,"[19]; measured here: combo with BGB at IC20, at 0.5 µM",34.7% and 26.6%
same,inhibition,"[19]; measured here: combo with cisplatin at IC20, at 0.5 µM",87.6% and 25.8%
same,inhibition,[20]; at 0.5 µM,18.2% (inactive) and 10.7% (inactive)
same,inhibition,"[20]; measured here: inhibition with BGB combination, at 0.05 µM",0.005% and -12.1%
same,inhibition,"[20]; measured here: inhibition with cisplatin combination, at 0.05 µM",-11.8% and 3.27%
same,inhibition,[21]; at 0.5 µM,39.2% (inactive) and 22.4% (inactive)
same,inhibition,[21]; [37],66.8% and 38.1%
same,inhibition,[21]; [38],99.8% and 92.3%
same,inhibition,[22]; at 0.5 µM,18.4% (inactive) and 2.92% (inactive)
same,inhibition,"[22]; measured here: BGB combination, at 0.5 µM",16.3% and -2.7%
same,inhibition,"[22]; measured here: BGB combination, at 5 µM",55.1% and 44.4%
same,inhibition,"[22]; measured here: cisplatin combination, at 0.5 µM",15.5% and -5.2%
same,inhibition,"[22]; measured here: cisplatin combination, at 5 µM",49.1% and 36.5%
same,inhibition,"[23]; BGB combination, concentration series, at 5 µM",98.1% and 86.1%
same,inhibition,[23]; at 0.5 µM,28.5% (inactive) and 10.5% (inactive)
same,inhibition,"[23]; cisplatin combination, concentration series, at 5 µM",104% and 98.8%
same,inhibition,[24]; at 0.5 µM,5.28% (inactive) and 8.78% (inactive)
same,inhibition,"[24]; measured here: combo with BGB IC20, at 0.5 µM",3.25% and 5.25%
same,inhibition,"[24]; measured here: combo with cisplatin IC20, at 0.5 µM",2.55% and 12.8%
same,inhibition,[25]; at 0.5 µM,46.5% (inactive) and 28.3% (inactive)
same,inhibition,"[25]; cisplatin combination, at 0.5 µM",67% and 52.4%
same,inhibition,"[25]; cisplatin combination, at 5 µM",97.3% and 96.5%
same,inhibition,"[25]; measured here: BGB IC40 combination 0.05 uM, at 0.05 µM",51.3% and 7.15%
same,inhibition,"[25]; single agent, at 5 µM",87.5% and 72.2%
same,inhibition,[26]; at 0.5 µM,49.1% (inactive) and 37.1% (inactive)
same,inhibition,"[26]; cisplatin combo, at 5 µM",94.3% and 95%
same,inhibition,"[26]; measured here: BGB IC40 combination, at 0.05 µM",11.6% and 4.4%
same,inhibition,[26]; [37],71.2% and 58%
same,inhibition,"[26]; single agent, at 5 µM",95.5% and 86.6%
same,inhibition,[27]; at 0.5 µM,74.5% (inactive) and 39.4% (inactive)
same,inhibition,[27]; [35],71.4% and 25.4%
same,inhibition,[27]; [36],76.1% and 45.2%
same,inhibition,"[27]; single agent, at 0.05 µM",28.6% and -12.8%
same,inhibition,"[27]; single agent, at 5 µM",73.7% and 44.8%
